Data on 5 compounds can be found in PubChem BioAssay.

Active and inactive are the calls of the source. Unless noted, no rule for the calls is given here.

Experiment [1] deals with Wnt5a (protein binding on small-molecule microarray). The experiment in a line: Wnt5a binders on small-molecule microarray, primary screen, biophysical, 635/667 nm fluorescence (AID 1142).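 Also: fluorescence read at 667 nm with signal to noise per printed feature.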 Particulars: 635 nm fluorescence, higher = more signal.
Experiment [2] in a line: cell viability in Huh7 cells, primary screen, cytotoxicity control for HCV replication inhibitor project, CellTiter-Glo luminescence, basal, 48 h (AID 1143).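 Also: Huh7 hepatoma cells carrying a hepatitis C replication reporter with no stimulus; test concentration not given here.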 Particulars: Huh7 HCV replicon, higher = more signal, called active from +8 up or from −8 down.
Experiment [3] is described as follows: P. aeruginosa biofilm formation inhibitors, primary screen, PAO1 strain, BacTiter-Glo luminescence, LB-PBS (AID 1144). Particulars: 12 h, higher = more signal.
Experiment [4] can be described thus: CREB reporter modulators without forskolin, primary screen, cell-based, PC12, CRE-LacZ reporter, unstimulated (AID 1145). Particulars: no forskolin, luminescence, 4.5 h, higher = more signal, called active from +8 up or from −8 down.
Experiment [5] can be described thus: CREB reporter modulators under forskolin, primary screen, cell-based, PC12, CRE-LacZ reporter, forskolin-stimulated (AID 1146).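 Also: PC12 cells with 6xCRE LacZ reporter stimulated by forskolin 10 µM; beta-galactosidase reporter signal reflecting CREB driven transcription.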 Particulars: luminescence, 4.5 h, higher = more signal, called active from +8 up or from −8 down.
Experiment [6] concerns the target Streptavidin (Streptomyces avidinii) (UniProt P22629). The experiment in a line: streptavidin binders on small-molecule microarray, primary screen, artefact control for SMM compound annotation, biophysical, 635/667 nm fluorescence (AID 1147).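 Also: signal reflects streptavidin binding to arrayed compounds as a control protein.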 Particulars: streptavidin binding, higher = more signal.
A short description of experiment [7]: small-molecule binders of probe aInhba, primary screen, biochemical, small-molecule microarray, 635/667 nm fluorescence (AID 1148).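 Also: score merges 667nm spot fluorescence with signal-to-noise for antibody binding to printed compounds.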 Particulars: higher = more signal.
In experiment [8] the target is Torsin-1A (Homo sapiens) (UniProt O14656). The experiment in a line: torsin A binders from cell lysate, primary screen, small-molecule microarray, wild-type, 635/667 nm (AID 1149). Particulars: COS7 hTOR1A-WT lysate, 635 nm fluorescence, higher = more signal.
Torsin-1A (Homo sapiens), sequence (O14656 whole entry, looked up): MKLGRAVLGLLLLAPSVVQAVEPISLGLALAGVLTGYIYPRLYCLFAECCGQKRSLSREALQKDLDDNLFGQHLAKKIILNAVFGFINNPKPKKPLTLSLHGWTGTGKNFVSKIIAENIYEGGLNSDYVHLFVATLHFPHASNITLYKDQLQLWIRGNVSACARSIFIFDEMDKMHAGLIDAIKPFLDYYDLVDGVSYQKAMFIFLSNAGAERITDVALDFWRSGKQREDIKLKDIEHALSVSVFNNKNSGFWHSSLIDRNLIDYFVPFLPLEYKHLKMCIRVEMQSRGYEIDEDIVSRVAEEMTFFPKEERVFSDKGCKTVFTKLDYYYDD
Experiment [9] shares this target. Put plainly: small-molecule binders of mutant TOR1A in lysate, primary screen, cell lysate, small-molecule microarray, COS7 lysate, 635/667 nm fluorescence (AID 1150).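 Also: score pools 667 nm emission and signal to noise measuring lysate protein binding.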 Particulars: COS7 hTOR1A mutant lysate, 635 nm fluorescence, higher = more signal.
Experiment [10] has as its system Sonic hedgehog protein (Shh). Put plainly: small-molecule binders of Shh protein, primary screen, biochemical, small-molecule microarray, 635/667 nm fluorescence (AID 1151).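 Also: Shh protein binding to compounds spotted on small-molecule microarray slides; score combines spot fluorescence intensity with signal-to-noise across triplicate slides.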 Particulars: small-molecule microarray binding, 635 nm fluorescence; higher = more signal.
The nature of experiment [11]: E. coli DRC41 culture turbidity changes, primary screen, E. coli filamentation inducer project, strain DRC41, OD650, 48 h (AID 1152).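 Also: E. coli MC1000 strain DRC41 lacking acrAB efflux pump and sulA.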 Particulars: E. coli DRC41 (acrAB sulA), higher = more signal, called active from +8 up or from −8 down.
The nature of experiment [12]: small-molecule binders of probe aLefty1, primary screen, biochemical, small-molecule microarray, 635/667 nm fluorescence (AID 1153).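 Also: score merges spot fluorescence with signal-to-noise ratio from the scanned slide images.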 Particulars: higher = more signal.
The nature of experiment [13]: PSAC antagonists in infected red cells, primary screen, cell-based, P. falciparum Indochina, OD700, 1 h (AID 1154). Particulars: P. falciparum Indochina infected RBC osmotic lysis, higher = more signal, called active from +8 up or from −8 down.
Experiment [14] is described as follows: PSAC antagonists in infected red cells, primary screen, cell-based, P. falciparum Indochina, OD700, 2 h (AID 1155).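 Also: lysis reports solute entry through the parasite surface anion channel PSAC; channel blockers reduce lysis of infected cells.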 Particulars: P. falciparum Indochina infected erythrocytes, osmotic lysis OD700; higher = more signal, called active from +8 up or from −8 down.
Experiment [15] is described as follows: osmotic lysis modulators in infected erythrocytes, primary screen, PSAC antagonist project, cell-based, P. falciparum Indochina, OD700, 3 h (AID 1156). Particulars: higher = more signal, called active from +8 up or from −8 down.
Experiment [16] is described as follows: PSAC antagonists in infected red cells, primary screen, cell-based, P. falciparum Indochina, OD700, 18 h (AID 1157). Particulars: P. falciparum Indochina infected erythrocytes, osmotic lysis OD700, 18 h; higher = more signal, called active from +8 up or from −8 down.
Experiment [17] is described as follows: modulators of S6 phosphorylation in cells, primary screen, cell-based, A549, cytoblot, luminescence, serum-stimulated (AID 1158).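 Also: serum-stimulated A549 lung adenocarcinoma cells; signal is phosphorylated S6 detected by cytoblot immunostaining with HRP secondary.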 Particulars: A549 phospho-S6 cytoblot, 5 h, higher = more signal.
For experiment [18], the target named is NADPH oxidase 2 (Homo sapiens) (UniProt P04839). The experiment in a line: NOX2-dependent H2O2 signal modulators, primary screen, NOX inhibitor project, cell-based, HEK293-NOX2, PMA-stimulated, Amplex Red fluorescence (AID 1159). Also: test concentration not given here. Particulars: 45 min, higher = more signal, called active from +8 up or from −8 down.
NADPH oxidase 2 (Homo sapiens), sequence (P04839 whole entry, looked up): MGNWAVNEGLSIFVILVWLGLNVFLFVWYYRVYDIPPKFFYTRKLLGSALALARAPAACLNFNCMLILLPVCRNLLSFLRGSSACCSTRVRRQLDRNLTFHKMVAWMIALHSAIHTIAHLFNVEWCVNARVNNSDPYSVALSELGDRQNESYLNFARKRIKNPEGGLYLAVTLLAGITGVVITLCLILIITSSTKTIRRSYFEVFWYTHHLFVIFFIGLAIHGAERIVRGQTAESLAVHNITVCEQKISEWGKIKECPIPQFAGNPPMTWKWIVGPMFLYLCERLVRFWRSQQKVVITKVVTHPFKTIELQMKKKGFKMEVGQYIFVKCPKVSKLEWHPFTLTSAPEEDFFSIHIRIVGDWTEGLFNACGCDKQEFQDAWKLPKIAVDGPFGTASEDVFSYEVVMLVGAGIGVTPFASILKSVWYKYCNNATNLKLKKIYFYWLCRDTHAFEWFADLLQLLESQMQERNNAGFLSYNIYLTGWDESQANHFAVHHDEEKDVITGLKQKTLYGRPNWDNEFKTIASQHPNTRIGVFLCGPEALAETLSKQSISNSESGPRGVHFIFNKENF
For experiment [19], the target named is NADPH oxidase 4 (Homo sapiens) (UniProt Q9NPH5). The experiment in a line: NOX4-dependent H2O2 signal modulators, primary screen, NOX inhibitor project, cell-based, HEK293-NOX4, tetracycline-induced, Amplex Red fluorescence (AID 1160). Particulars: 45 min, higher = more signal, called active from +8 up or from −8 down.
NADPH oxidase 4 (Homo sapiens), sequence (Q9NPH5 whole entry, looked up): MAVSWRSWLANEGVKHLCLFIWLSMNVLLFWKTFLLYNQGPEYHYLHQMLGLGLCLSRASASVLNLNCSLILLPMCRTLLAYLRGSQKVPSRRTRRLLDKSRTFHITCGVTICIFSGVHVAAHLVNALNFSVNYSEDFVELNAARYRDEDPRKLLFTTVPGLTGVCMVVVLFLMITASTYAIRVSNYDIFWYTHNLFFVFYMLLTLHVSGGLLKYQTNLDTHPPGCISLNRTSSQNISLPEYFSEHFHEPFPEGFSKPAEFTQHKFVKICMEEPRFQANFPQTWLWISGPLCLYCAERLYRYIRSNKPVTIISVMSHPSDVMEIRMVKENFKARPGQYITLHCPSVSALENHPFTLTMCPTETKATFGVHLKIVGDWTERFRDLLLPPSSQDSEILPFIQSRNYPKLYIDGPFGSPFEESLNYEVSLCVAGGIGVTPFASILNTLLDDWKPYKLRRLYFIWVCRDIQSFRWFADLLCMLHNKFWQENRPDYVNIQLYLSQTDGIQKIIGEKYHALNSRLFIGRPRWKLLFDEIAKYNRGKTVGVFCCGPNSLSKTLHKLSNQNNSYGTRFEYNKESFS
Experiment [20] concerns the target NADPH oxidase 5 (Homo sapiens) (UniProt Q96PH1). Put plainly: NOX5-dependent H2O2 signal modulators, primary screen, NOX inhibitor project, cell-based, HEK293-NOX5, Amplex Red fluorescence (AID 1161). Particulars: HEK293-NOX5, ionomycin, 45 min, higher = more signal.

NADPH oxidase 5 (Homo sapiens), sequence (Q96PH1 whole entry, looked up): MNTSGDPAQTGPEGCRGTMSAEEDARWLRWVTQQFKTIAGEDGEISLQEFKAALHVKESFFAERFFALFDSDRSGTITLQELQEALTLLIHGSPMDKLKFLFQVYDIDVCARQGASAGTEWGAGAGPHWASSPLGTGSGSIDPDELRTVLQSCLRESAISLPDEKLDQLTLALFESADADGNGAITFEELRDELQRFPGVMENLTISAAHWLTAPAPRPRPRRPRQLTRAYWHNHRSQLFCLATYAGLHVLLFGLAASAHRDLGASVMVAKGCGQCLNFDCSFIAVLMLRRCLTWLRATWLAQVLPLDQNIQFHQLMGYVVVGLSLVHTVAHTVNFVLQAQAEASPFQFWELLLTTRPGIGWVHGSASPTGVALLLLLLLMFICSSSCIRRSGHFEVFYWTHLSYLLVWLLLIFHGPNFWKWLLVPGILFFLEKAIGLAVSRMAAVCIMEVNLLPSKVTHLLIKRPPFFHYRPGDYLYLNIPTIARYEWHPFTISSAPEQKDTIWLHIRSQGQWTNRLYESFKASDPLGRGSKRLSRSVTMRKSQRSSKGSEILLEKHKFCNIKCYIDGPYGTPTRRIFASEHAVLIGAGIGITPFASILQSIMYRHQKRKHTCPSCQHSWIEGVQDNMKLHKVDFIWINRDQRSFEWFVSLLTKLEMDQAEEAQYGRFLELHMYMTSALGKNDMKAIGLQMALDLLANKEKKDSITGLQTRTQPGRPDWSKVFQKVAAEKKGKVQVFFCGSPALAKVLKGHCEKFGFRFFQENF
Streptavidin (Streptomyces avidinii), sequence (P22629 whole entry, looked up): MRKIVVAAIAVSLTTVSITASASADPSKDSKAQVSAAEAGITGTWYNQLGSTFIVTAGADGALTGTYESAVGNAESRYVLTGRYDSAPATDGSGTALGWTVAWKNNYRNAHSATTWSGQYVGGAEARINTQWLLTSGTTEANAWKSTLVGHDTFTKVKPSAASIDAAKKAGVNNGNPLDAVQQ

For the compound `O=C1C2C=CC(C(O)c3c(F)cccc3Cl)N(Nc3ccccc3F)C2C(=O)N1c1ccccc1` (stereo not given), the composite z-score in experiment [1] is 0.185; in [6] it was 0.396; in [7], 0.143; with Torsin-1A (Homo sapiens) [8] it was 0.0354; with Torsin-1A (Homo sapiens) [9], 0.301; in experiment [10], -0.356. This compound came in with a composite z-score in experiment [12] of 0.19. The z-score was 1.04 (inactive) in experiment [2]; -0.563 (inactive) in experiment [3]; 0.243 (inactive) in experiment [4]; -0.0389 (inactive) in experiment [5]; -0.775 (inactive) in experiment [11]; 6.75 (inactive) in [13]. Moreover, the z-score in experiment [14] is 1.57 (inactive); in experiment [15] it was 0.303 (inactive); in experiment [16], 1.1 (inactive); in [17] it was -0.514; in experiment [18] it was -1.43 (inactive); in [19] it was -4.43 (inactive). In addition, the z-score in experiment [20] is -2.84.
For `COC(=O)c1c2oc(c1C(=O)OC)C(=O)NC1(CCCCC1)c1cn(nn1)C[C@H](Cc1ccccc1)NC(=O)N[C@H](CO)CC2`, the composite z-score in [1] was -0.151; in experiment [6] it was 1.05; in [7] it was -0.05; with Torsin-1A (Homo sapiens) [8] it was -0.299; in the experiment with Torsin-1A (Homo sapiens) [9] it was 0.113; in [10] it was 1.32. The composite z-score in experiment [12] is -0.258. In addition, the z-score is -0.275 (inactive) in experiment [2]; -0.926 (inactive) in experiment [3]; 3.49 (inactive) in [4]; -0.696 (inactive) in experiment [5]; 2.35 (inactive) in experiment [11]; 1.66 (inactive) in [13]. In addition, the z-score in [14] is -0.265 (inactive); in [15], 0.869 (inactive); in [16], 0.285 (inactive); in experiment [17] it was 0.229; in experiment [18], -0.463 (inactive); in experiment [19], 1.26 (inactive). In experiment [20], this compound registered a z-score of -0.0346.
On to `COCCOC(=O)N1C(=O)[C@@]2(c3cc(C#CC4(O)CCCCCC4)ccc31)[C@H](c1ccccc1OCCO)N1[C@H](c3ccccc3)[C@H](c3ccccc3)OC(=O)[C@H]1[C@@H]2C(=O)N1CCc2cc(OC)c(OC)cc2C1`, for which the composite z-score is 0.305 in experiment [1]; 0.738 in experiment [6]; -0.0496 in experiment [7]; 0.0651 in the experiment with Torsin-1A (Homo sapiens) [8]; 0.336 in the experiment with Torsin-1A (Homo sapiens) [9]; 1.11 in experiment [10]. In experiment [12], this compound showed a composite z-score of 0.379. Also, the z-score in experiment [2] is -3.17 (inactive); in experiment [3], -0.665 (inactive); in experiment [4], -1.29 (inactive); in experiment [5] it was 1.03 (inactive); in experiment [11], 0.109 (inactive); in experiment [13] it was 2.53 (inactive). The z-score in experiment [14] was 0.888 (inactive); in [15], 0.467 (inactive); in experiment [16] it was 0.773 (inactive); in [17] it was 0.495; in experiment [18] it was 1.25 (inactive); in experiment [19], 0.534 (inactive). The compound further showed a z-score in experiment [20] of 1.82.
On to `C=C(CCCC)/C(=C/C[C@@H](OC(C)=O)c1cccc(OCCO)c1)c1cnc2ccccc2c1`, for which the composite z-score was 0.16 in experiment [1]; 0.0063 in experiment [6]; -0.154 in [7]; 1.17 with Torsin-1A (Homo sapiens) [8]; 0.762 with Torsin-1A (Homo sapiens) [9]; 2.05 in experiment [10]. In experiment [12], this compound returned a composite z-score of 0.201. Further, the z-score in [2] is -0.82 (inactive); in experiment [3] it was -1.07 (inactive); in experiment [4], 1.7 (inactive); in experiment [5], -0.307 (inactive); in experiment [11], 0.776 (inactive); in experiment [13], 23.6 (active). The z-score is 6.35 (inactive) in experiment [14]; 2.48 (inactive) in experiment [15]; 1.51 (inactive) in [16]; 0.237 in experiment [17]; -2.25 (inactive) in experiment [18]; -0.934 (inactive) in [19]. Also, the z-score in experiment [20] was -2.22.
On to `CCCCC(O)C1C=CC2C(=O)N(C)C(=O)C2N1N1CCCCC1` (stereo not given), for which the composite z-score was 0.0755 in experiment [1]; 0.0223 in experiment [6]; 0.196 in experiment [7]; 0.0748 with Torsin-1A (Homo sapiens) [8]; 0.845 in the experiment with Torsin-1A (Homo sapiens) [9]; 0.0629 in experiment [10]. The compound also returned a composite z-score in experiment [12] of 0.384. Moreover, the z-score is 1.09 (inactive) in experiment [2]; 0.382 (inactive) in experiment [3]; 0.0535 (inactive) in experiment [4]; 0.47 (inactive) in [5]; -1.43 (inactive) in experiment [11]; 0.537 (inactive) in experiment [13]. The z-score in [14] was 0.917 (inactive); in [15], 0.155 (inactive); in experiment [16], 1.47 (inactive); in [17] it was -0.751; in [18] it was -0.353 (inactive); in experiment [19], 0.133 (inactive). Further, the z-score in experiment [20] was -1.03.
